Among the test systems are NCI-H23 lung; NCI-H226 lung; NCI-H322M lung; HOP-62 NSCLC; NCI-H460 lung; HOP-92 NSCLC; NCI-H522 lung; A549/ATCC NSCLC; 786-0 renal; COLO 205 colon; DU-145 prostate; K-562 leukemia; MALME-3M melanoma; MDA-MB-231 breast; SF-268 CNS; SF-295 CNS; SF-539 CNS; UACC-257 melanoma; M14 melanoma.
Holding throughout (test): NCI-60 one-dose screen, 48 h (100 = growth as untreated, 0 = no growth, -100 = all killed)
Common to all, as to settings: 10 µM unless noted

This is part of a sample that, as a whole, favours compounds with a hit. Of some 83,000 tested, about 20% had one in any assay.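 Results are percent growth after 48 hours of single-concentration exposure. 100 means growth as in untreated cells, lower positive values show inhibition; negative values down to -100 show cell death.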 Values without a mark were called inactive. Calls of active or inactive are those of the source. How the source made its calls: active means growth percent below 10; inactive means the rest.

Turning to `NC(=O)c1cccc(-c2cc(C(N)=O)ccc2Cl)c1`, the growth with NCI-H23 lung is 43.3%; in the assay with NCI-H226 lung it was 69.1%; with NCI-H322M lung, 92.3%; with HOP-62 NSCLC, 35.9%; with NCI-H460 lung, 98.2%; with HOP-92 NSCLC, 52%. In addition, the growth in the assay with NCI-H522 lung is 23.4%; in the assay with A549/ATCC NSCLC, 85%; in the assay with 786-0 renal, 48.7%; with COLO 205 colon, 33.5%; with DU-145 prostate it was 27.1%; in the assay with K-562 leukemia, 8.24% (active). The growth was 46.4% in the assay on MALME-3M melanoma; 47.4% in the assay on MDA-MB-231 breast; 45.3% with SF-268 CNS; 25% in the assay with SF-295 CNS; -21% (active) in the assay on SF-539 CNS; 47.8% in the assay on UACC-257 melanoma. Besides, the growth in the assay on M14 melanoma is 16.1%.

With `CC(=O)O[C@H]1CC[C@@]2(C)[C@@H](CC[C@@H]3[C@@H]2CC[C@@]2(C)[C@H]3CC[C@]2(O)C(C)=O)C1`, the growth with NCI-H23 lung is 101%; in the assay with NCI-H226 lung, 89.8%; with NCI-H322M lung, 91.9%; in the assay with HOP-62 NSCLC, 95.3%; in the assay with NCI-H460 lung, 105%; in the assay on HOP-92 NSCLC, 101%. For the same compound, the growth with NCI-H522 lung was 96.8%; in the assay on A549/ATCC NSCLC, 92.1%; in the assay with 786-0 renal, 98.1%; with COLO 205 colon it was 107%; in the assay on DU-145 prostate it was 115%; in the assay with K-562 leukemia it was 100%. The growth in the assay with MALME-3M melanoma is 99.5%; with MDA-MB-231 breast it was 100%; with SF-268 CNS, 106%; in the assay on SF-295 CNS it was 94.4%; with SF-539 CNS it was 100%; with UACC-257 melanoma, 109%. In the assay on M14 melanoma, the growth is 99.3%.

For `COc1cc(NCCCN(CC(C)C)CC(C)C)c2ncccc2c1`, the growth is 72.9% with NCI-H23 lung; 97.8% in the assay with NCI-H226 lung; 108% in the assay with NCI-H322M lung; 87.6% in the assay with HOP-62 NSCLC; 95.2% in the assay with NCI-H460 lung; 84.2% with HOP-92 NSCLC. Besides, the growth in the assay on NCI-H522 lung is 73.2%; in the assay with A549/ATCC NSCLC, 80.7%; with 786-0 renal, 90.7%; in the assay on COLO 205 colon, 90.2%; in the assay with DU-145 prostate it was 106%; in the assay on K-562 leukemia, 110%. Besides, the growth in the assay on MALME-3M melanoma was 102%; in the assay on MDA-MB-231 breast, 88.7%; in the assay with SF-268 CNS, 89.5%; in the assay on SF-295 CNS it was 89.4%; in the assay with SF-539 CNS, 102%; in the assay on UACC-257 melanoma, 90.9%. Also, the growth in the assay on M14 melanoma is 91.4%.

For `O=C(CN1CCOCC1)Nc1ccc2ncnc(Nc3ccc(OCc4cccc(F)c4)c(Cl)c3)c2c1`, the growth in the assay with NCI-H23 lung was 89.6%; in the assay with NCI-H226 lung it was 85.1%; in the assay on NCI-H322M lung, 20.9%; with HOP-62 NSCLC, 84.5%; in the assay with NCI-H460 lung, 67.5%; in the assay on HOP-92 NSCLC it was 60%. In addition, the growth with NCI-H522 lung was 25.2%; with A549/ATCC NSCLC it was 49.9%; in the assay on 786-0 renal, 66.2%; in the assay on COLO 205 colon, 66.7%; with DU-145 prostate, 50.5%; in the assay on K-562 leukemia, 43.9%. Moreover, the growth in the assay with MALME-3M melanoma is 83.7%; in the assay with MDA-MB-231 breast, 71%; with SF-268 CNS it was 68.7%; in the assay with SF-295 CNS, 73.9%; in the assay with SF-539 CNS it was 75.3%; in the assay on UACC-257 melanoma, 87.9%. Further, the growth in the assay with M14 melanoma is 68.5%.

In the case of `COc1cc2nc(-c3ccc(-c4nn[nH]n4)cc3)[nH]c(=O)c2cc1OC`, the growth in the assay with NCI-H23 lung was 93.7%; in the assay on NCI-H226 lung it was 106%; with NCI-H322M lung, 176%; in the assay on HOP-62 NSCLC, 99.3%; with NCI-H460 lung it was 115%; in the assay on HOP-92 NSCLC, 132%. Further, the growth in the assay with NCI-H522 lung was 96.1%; in the assay on A549/ATCC NSCLC, 30.5%; in the assay on 786-0 renal it was 104%; in the assay with COLO 205 colon it was 117%; with DU-145 prostate, 114%; in the assay with K-562 leukemia, 109%. In addition, the growth in the assay with MALME-3M melanoma is 215%; with MDA-MB-231 breast it was 119%; with SF-268 CNS, 99.9%; in the assay with SF-295 CNS it was 122%; in the assay on SF-539 CNS, 99.5%; in the assay with UACC-257 melanoma it was 122%. Moreover, in the assay with M14 melanoma, the growth is 102%.

As for `COc1ccc(C2CC(c3cccc(Nc4ccncc4)c3)=NN2c2cc(Cl)cc(Cl)c2)cc1` (configuration not stated), the growth in the assay with NCI-H23 lung was 80.2%; in the assay with NCI-H226 lung, 87.6%; in the assay on NCI-H322M lung, 75.9%; in the assay on HOP-62 NSCLC, 25.1%; with NCI-H460 lung it was -77.6% (active); in the assay with HOP-92 NSCLC it was 54.9%. Also, the growth in the assay on NCI-H522 lung is 4.77% (active); with A549/ATCC NSCLC, 26.5%; in the assay on 786-0 renal, 99.2%; with COLO 205 colon it was -55.1% (active); in the assay on DU-145 prostate, 13.3%; with K-562 leukemia, 0.631% (active). Also, the growth with MALME-3M melanoma was -40.6% (active); in the assay on MDA-MB-231 breast, 44.7%; in the assay on SF-268 CNS, 66.3%; in the assay on SF-295 CNS it was 72.4%; with SF-539 CNS it was 78%; in the assay with UACC-257 melanoma it was 62%. Further, the growth in the assay on M14 melanoma was 97%.

`O=C(Nc1cccc(Cl)c1)Oc1c(Br)c(Br)c(Br)c(Br)c1Br`: the growth in the assay with NCI-H23 lung is 91%; with NCI-H226 lung, 81.3%; in the assay on NCI-H322M lung it was 107%; in the assay on HOP-62 NSCLC, 56.1%; in the assay on NCI-H460 lung, 99.7%; in the assay on HOP-92 NSCLC, 66.5%. Moreover, the growth in the assay with NCI-H522 lung is 58.8%; in the assay on A549/ATCC NSCLC, 73.7%; with 786-0 renal, 93.8%; in the assay with COLO 205 colon, 100%; with DU-145 prostate, 105%; with K-562 leukemia, 78.5%. Further, the growth is 90.7% in the assay with MALME-3M melanoma; 103% with MDA-MB-231 breast; 91.4% in the assay on SF-268 CNS; 79.2% in the assay on SF-295 CNS; 98.1% in the assay with SF-539 CNS; 69.4% in the assay with UACC-257 melanoma. The growth in the assay on M14 melanoma was 90.9%.

Take `CCN1C(=O)N(CC)C2NC(SC)=NC21` (configuration not stated): the growth with NCI-H23 lung is 98%; in the assay on NCI-H226 lung it was 94.3%; in the assay on NCI-H322M lung, 92.3%; in the assay with HOP-62 NSCLC, 91.8%; in the assay on NCI-H460 lung, 103%; with HOP-92 NSCLC it was 108%. Moreover, the growth is 102% in the assay on NCI-H522 lung; 103% with A549/ATCC NSCLC; 102% with 786-0 renal; 103% in the assay with COLO 205 colon; 111% with DU-145 prostate; 104% with K-562 leukemia. The growth in the assay on MALME-3M melanoma is 95%; in the assay with MDA-MB-231 breast, 103%; with SF-268 CNS, 95.3%; with SF-295 CNS, 101%; with SF-539 CNS it was 98.7%; with UACC-257 melanoma it was 97.8%. The growth in the assay with M14 melanoma was 100%.

Values taken from PubChem BioAssay (NCI).
